# Measurements: the supplement of paper PMC6555819
# Tested on: RARb:RXRa (NR concentration 270 nM, RXRa partner concentration 90 nM)
# Experiment: PBM binding z-score (relative to random genomic background probes); higher = stronger binding; sequences stand for … in GC…GCGATTGACAGCGTAGAATGAAGG
# Method in brief: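 On custom Agilent 4×180K arrays, double-stranded probes with 34-nt variable regions carried direct-repeat seeds, single-nucleotide variants, half-site ablations or random human genomic background. Ligand-free nuclear receptor dimers were applied for 1 h, and binding was read with antibodies against each partner (one per run). Binding z-scores come from regression-normalized fluorescence, with the random background probes as reference.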
row,Sequence,PBM binding z-score
1,CATACAGGGTCAGCAAGGCCAGAGTAGGGACGGC,4.25
2,CCTACTGGGCCAAAAAAGTCATTGATGCCGATAA,0.134
3,CCAGACAGGTGGAAGGTAACTCAGTCTGGTACGC,-0.313
4,GCTAGTTGGTCAGTAAAGGGTCACACACCGGTCG,3.43
5,TCTTGTAGCTCAAGCAGGTTAAGAAAGCCTGAGT,-0.012
6,ACTAGCAGGCCAAGGGTCACTAAAGATTAGTCCG,3.42
7,CCGACTGGGGCCAGGTTACCATAACGCACAGCCA,0.996
8,ATATGTAGGTTATCGGGTCATTCAATTTGCGCAT,2.87
9,CCTTTCGGGTCACTCCAGGTTATAGCATCGGAGT,4.01
10,ACAGACAGGTGAGTGAAGGTAACTCCGCTGGACG,0.621
11,TGTCAAAGTTCAACGGTAACGTAAGTATCCACAC,5.03
12,ATCTGTAGGTTAAGGGTCATTCAGGTTGGTTCGC,3.77
13,GGAAGGAGGGCAAAGTTGATAGCATCTGTCGACG,2.31
14,CGTCGAAGTTCAAGGTAACGTAACAGAAAGCAGC,3.38
15,AGTCAAAGTTCATCCAGGTAACGTAAGATATGCT,4.83
16,TAGCCTAGGTCATGGGCGAGTATACCACGCGAAC,3.91
17,CCAGACAGGTGAGAAGGTAACTAAGCCTCGATTA,0.585
18,CATACAGGGTCAGCTACGCCAGAGTAGGGACGGC,3.99
19,CATACAGGGTCAGCGAGGCCAGAGTAGGGACGGC,4.24
20,AATACAGGGTCATCGCAGGCCAGAGTACGCACAG,4.45
21,TCATATAGGAAATACAGGTGAAAGTCGGCATCTA,0.372
22,TTACCAAGGTGGGCTGAGGTCGTTGATCCAACTC,0.446
